According to PubChem BioAssay AID1159580 (chemical genetic matrix, 2015):
The whole screen tested about 5,500 compounds, of which about 2,000 (36%) were called active. Not shown: some 18% with an inconclusive outcome. No stated cut-off is given here; in the data, active means normalized growth mostly below about 0.91 (no sharp cut-off); inconclusive means no clear call, values can overlap the other calls; inactive means mostly above about 0.92. This is one part of the list.

Assay: chemical genetic growth profiling, strain panel (AID 1159580);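 further: tested at 20 µM; growth read once vehicle control cultures reached saturation at 30 °C; 1 = growth at the plate median or of vehicle wells; lower values mean less growth of the strain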
Details: S. cerevisiae deletion strains, growth OD
[1] = locus YAR019C, strain CDC15, active compounds read low
[2] = locus YBL105C, strain PKC1, active compounds read low
[3] = locus YBR135W, strain CKS1, active compounds read low
[4] = locus YBR136W, strain MEC1, active compounds read low
[5] = locus YBR160W, strain CDC28, active compounds read low
[6] = locus YDL017W, strain CDC7, active compounds read low
[7] = locus YDL028C, strain MPS1, active compounds read low
[8] = locus YDL101C, strain DUN1, active compounds read low
[9] = locus YDL108W, strain KIN28, active compounds read low
[10] = locus YDL132W, strain cdc53, active compounds read low
[11] = locus YDL214C, strain PRR2, active compounds read low
[12] = locus YDR052C, strain DBF4, active compounds read low
[13] = locus YDR054C, strain cdc34, active compounds read low
[14] = locus YDR226W, strain ADK1, active compounds read low
[15] = locus YDR477W, strain SNF1, active compounds read low
[16] = locus YER123W, strain YCK3, active compounds read low
[17] = locus YER133W, strain GLC7, active compounds read low
[18] = locus YFL009W, strain cdc4, active compounds read low
[19] = locus YFL029C, strain CAK1, active compounds read low
[20] = locus YFR003C, strain YPI1, active compounds read low
[21] = locus YFR019W, strain FAB1, active compounds read low
[22] = locus YFR028C, strain CDC14, active compounds read low
[23] = locus YGR040W, strain KSS1, active compounds read low
[24] = locus YGR052W, strain FMP48, active compounds read low
[25] = locus YGR092W, strain DBF2, active compounds read low
[26] = locus YHR030C, strain SLT2, active compounds read low
[27] = locus YHR079C, strain IRE1, active compounds read low
[28] = locus YHR082C, strain KSP1, active compounds read low
[29] = locus YHR205W, strain SCH9, active compounds read low
[30] = locus YIL147C, strain SLN1, active compounds read low
[31] = locus YJL095W, strain BCK1, active compounds read low
[32] = locus YJL128C, strain PBS2, active compounds read low
[33] = locus YJL157C, strain FAR1, active compounds read low
[34] = locus YJR016C, strain ILV3, active compounds read low
[35] = locus YJR066W, strain TOR1 (second series), active compounds read low
[36] = locus YJR066W, strain TOR1, active compounds read low
[37] = locus YKL048C, strain ELM1, active compounds read low
[38] = locus YKL067W, strain YNK1, active compounds read low
[39] = locus YKL101W, strain HSL1, active compounds read low
[40] = locus YKL193C, strain SDS22, active compounds read low
[41] = locus YKL203C, strain TOR2, active compounds read low
[42] = locus YLR113W, strain HOG1, active compounds read low
[43] = locus YLR133W, strain CKI1, active compounds read low
[44] = locus YLR403W, strain SFP1, active compounds read low
[45] = locus YML070W, strain DAK1, active compounds read low
[46] = locus YMR001C, strain CDC5, active compounds read low
[47] = locus YMR205C, strain PFK2 (second series), active compounds read low
[48] = locus YMR277W, strain FCP1, active compounds read low
[49] = locus YNL006W, strain LST8, active compounds read low
[50] = locus YNL020C, strain ARK1, active compounds read low
[51] = locus YNL161W, strain CBK1, active compounds read low
[52] = locus YNL183C, strain NPR1, active compounds read low
[53] = locus YNL207W, strain RIO2, active compounds read low
[54] = locus YNL222W, strain SSU72, active compounds read low
[55] = locus YNL307C, strain MCK1 (second series), active compounds read low
[56] = locus YOL078W, strain AVO1, active compounds read low
[57] = locus YOL136C, strain PFK27, active compounds read low
[58] = locus YOR061W, strain CKA2, active compounds read low
[59] = locus YOR119C, strain RIO1, active compounds read low
[60] = locus YOR231W, strain MKK1, active compounds read low
[61] = locus YOR329C, strain SCD5, active compounds read low
[62] = locus YPL031C, strain PHO85, active compounds read low
[63] = locus YPL153C, strain RAD53, active compounds read low
[64] = locus YPL204W, strain HRR25, active compounds read low
[65] = locus YPL209C, strain IPL1, active compounds read low
[66] = locus YPL256C, strain CLN2, active compounds read low
[67] = locus YPR025C, strain CCL1, active compounds read low
[68] = locus YPR106W, strain ISR1, active compounds read low
[69] = locus YPR111W, strain DBF20, active compounds read low
[70] = strain NNK1, active compounds read low
[71] = strain TSCII, active compounds read low

Measured: normalized growth

O=S(=O)(Nc1c(F)cccc1F)c1ccc(Cl)c(Cl)c1
inactive: [1] 0.933 | [2] 0.946 | [3] 0.932 | [4] 0.943 | [5] 0.937 | [6] 0.945 | [7] 0.939 | [8] 0.949 | [9] 0.947 | [10] 0.961 | [11] 0.984 | [12] 0.956 | [13] 0.933 | [14] 0.943 | [15] 0.959 | [16] 0.962 | [17] 0.964 | [18] 0.931 | [19] 0.933 | [20] 0.946 | [21] 0.948 | [22] 0.933 | [23] 0.951 | [24] 1.05 | [25] 0.843 | [26] 0.956 | [27] 0.942 | [28] 1 | [29] 0.982 | [30] 0.933 | [31] 0.947 | [32] 0.874 | [33] 0.97 | [34] 0.931 | [35] 0.967 | [36] 1.03 | [37] 0.93 | [38] 0.962 | [39] 0.96 | [40] 0.937 | [41] 1.02 | [42] 0.926 | [43] 0.964 | [44] 0.966 | [45] 0.961 | [46] 0.937 | [47] 0.973 | [48] 0.936 | [49] 0.941 | [50] 0.955 | [51] 0.94 | [52] 0.947 | [53] 0.937 | [54] 0.937 | [55] 0.95 | [56] 0.938 | [57] 0.985 | [58] 0.969 | [59] 1.05 | [60] 0.935 | [61] 0.943 | [62] 0.964 | [63] 0.927 | [64] 0.95 | [65] 0.94 | [66] 0.914 | [67] 0.934 | [68] 0.957 | [69] 0.934 | [70] 0.953 | [71] 0.93

COC(=O)c1cccc(NS(=O)(=O)c2ccc(Cl)c(Cl)c2)c1
active: [42] 0.861
inactive: [1] 0.981 | [2] 0.969 | [3] 0.973 | [4] 0.973 | [5] 0.983 | [6] 0.978 | [7] 0.977 | [8] 0.979 | [9] 0.973 | [10] 0.981 | [11] 0.971 | [12] 0.972 | [13] 0.961 | [14] 0.986 | [15] 0.991 | [16] 0.973 | [17] 0.985 | [18] 0.97 | [19] 0.982 | [20] 0.974 | [21] 0.994 | [22] 0.973 | [23] 1 | [24] 1.01 | [25] 0.948 | [26] 0.852 | [27] 0.923 | [28] 1.08 | [29] 0.904 | [30] 0.975 | [31] 0.896 | [32] 0.902 | [33] 0.98 | [34] 0.981 | [35] 0.98 | [36] 1.06 | [37] 0.949 | [38] 0.972 | [39] 0.962 | [40] 0.974 | [41] 1.05 | [43] 0.978 | [44] 0.985 | [45] 0.963 | [46] 0.975 | [47] 0.977 | [48] 0.973 | [49] 0.978 | [50] 0.974 | [51] 0.982 | [52] 1.04 | [53] 0.974 | [54] 0.98 | [55] 0.973 | [56] 0.979 | [57] 0.959 | [58] 0.986 | [59] 1.05 | [60] 0.953 | [61] 0.977 | [62] 0.98 | [63] 0.963 | [64] 0.959 | [65] 0.981 | [66] 0.895 | [67] 0.977 | [68] 0.977 | [69] 0.972 | [70] 0.966 | [71] 0.98

Cn1cc(Br)c(-c2cccc(NS(=O)(=O)c3ccc(Cl)cc3)c2)n1
inactive: [1] 0.987 | [2] 0.976 | [3] 0.998 | [4] 0.995 | [5] 0.979 | [6] 0.987 | [7] 0.992 | [8] 0.977 | [9] 0.999 | [10] 0.994 | [11] 1 | [12] 0.976 | [13] 0.988 | [14] 0.987 | [15] 0.992 | [16] 0.998 | [17] 1 | [18] 0.989 | [19] 0.993 | [20] 0.994 | [21] 1 | [22] 0.998 | [23] 0.995 | [24] 1.04 | [25] 0.984 | [26] 1.12 | [27] 1.11 | [28] 1.11 | [29] 0.987 | [30] 0.986 | [31] 0.988 | [32] 0.986 | [33] 0.998 | [34] 0.993 | [35] 1.01 | [36] 1.07 | [37] 0.999 | [38] 1.02 | [39] 1 | [40] 0.995 | [41] 1.06 | [42] 0.983 | [43] 1 | [44] 0.999 | [45] 1.01 | [46] 0.985 | [47] 1.01 | [48] 0.998 | [49] 0.999 | [50] 0.997 | [51] 0.981 | [52] 1.06 | [53] 0.987 | [54] 0.995 | [55] 0.98 | [56] 1 | [57] 1 | [58] 1 | [59] 1.06 | [60] 0.982 | [61] 0.986 | [62] 0.989 | [63] 0.994 | [64] 0.997 | [65] 0.992 | [66] 1.13 | [67] 0.981 | [68] 0.99 | [69] 0.985 | [70] 1 | [71] 0.993
